# Source: PubChem BioAssay (Broad Institute)
# PfHsp90 set2: growth inhibition of yeast expressing Plasmodium Hsp90; S. cerevisiae expressing PfHsp90, BacTiter-Glo ATP, 48 h; yeast lacking PDR1 and PDR3 efflux regulators; actives 0.32% (n = 310,000); inhibition, % at 9.4 µM;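 active = every replicate shows inhibition above about 80%, whatever the replicate mean, limit read from the data; inconclusive = mean inhibition reaches the set limit but some replicate falls short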;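 also: 0% = DMSO neutral controls and 100% = 20 µM radicicol positive controls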
# Wnt bcat act: activators of Wnt/beta-catenin signaling; actives 1.2% (n = 300,000); AID 743398; activation, % at 9.35 µM; Wnt/beta-catenin reporter cell assay, activator, plate reader; in the data active = activation above about 30%, passing the limit was not always enough; inconclusive = no clear call, values can overlap the other calls;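 also: 0% = neutral control wells and 100% = positive control wells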
# Glyco luc inh: blocks N-linked glycosylation in D54 reporter cells; actives 0.23% (n = 360,000); AID 588692; D54 ERlucT glycosylation luciferase reporter, 24 h; percent of 100 nM tunicamycin response; reporter increase, % at 12.5 µM;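 active = mean luciferase reporter signal, scaled so untreated is 0 and the glycosylation-blocking control 100, at or above a set limit in every replicate; inconclusive = mean reaches the limit but not every replicate does; inactive = mean below the limit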;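 also: luciferase carries N-glycosylation sites so blocking glycosylation raises the light; 0% = median of neutral control wells and 100% = median of 100 nM tunicamycin wells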
# esBAF inh: SWI/SNF esBAF complex inhibition. mouse ES cells, Bmi1-luciferase knock-in reporter, 24 h; 100% = twice the neutral-well signal. reporter increase, % at 12.5 µM. actives 2% (n = 350,000). AID 602393; in the data active = activation above about 40%; inconclusive = no clear call, values can overlap the other calls;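 also: 0% = median of the plate's neutral control wells and 100% = double that signal; a rise in the Bmi1 reporter signal indicates esBAF inhibition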
# MITF act: activators of MITF-driven TRPM1 promoter activity in SK-MEL-5 cells | SK-MEL-5 TRPM1-promoter luciferase, 24 h; % of positive control, neutral wells = 0 | activation, % at 12.5 µM | actives 0.75% (n = 300,000) | AID 588334;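 active = mean activation of at least 80% with every replicate also reaching 80%; inconclusive = mean reaches 80% but some replicate falls short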;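 also: 0% = neutral control wells and 100% = parthenolide positive control wells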
# Vif inh: HIV Vif inhibition | actives 0.35% (n = 340,000) | HEK293T cells, Vif self-association by quenched fluorescence, imaging, 24 h | inhibition, % at 7.49 µM | AID 602346; in the data active = inhibition above about 50%, passing the limit was not always enough; inconclusive = no clear call, values can overlap the other calls; inactive = below about 31%
# An asterisk follows results filed as active; ? = inconclusive; nt = not tested or not shown; + = active, no number; ! = not confirmed by another sample. The list is not random: actives were taken first. Their share in the collection is about 3%.
SMILES,PfHsp90 set2,Wnt bcat act,Glyco luc inh,esBAF inh,MITF act,Vif inh
O=C1OC(c2ccccc2)=C/C1=C/N1CCCCC1,-14.4,2.4,-6.0,83.9*,104.6*,2.0
CN(Cc1ccccc1)S(=O)(=O)c1ccc(Cl)c(C(=O)NCCCN2CCOCC2)c1,19.4,57.3*,1.1,-2.4,-2.7,-14.0
CCOC(=O)c1ccc2[nH]c3ccccc3c2c1,-5.6,0.0,-0.9,62.0*,47.6,5.4
C[C@@]12C(=O)Nc3ccc(F)cc3C(=O)N1[C@H]1c3cc(Cl)ccc3OC[C@@H]1[C@@H]2c1ccccc1,-115.0,-2.6,27.6*,2.3,2.2,-3.0
CCC(c1nnc(SCc2nc3ccccc3s2)n1Cc1ccccc1)N(C)C (stereo unspecified),10.1,nt,-4.5,69.9*,11.7,nt
COc1cccc(NC(=O)c2ccco2)c1,2.5,nt,-1.5,60.2*,35.1,12.7
CCOC(=O)C1(Cc2cccc(OC)c2)CCCN(C(=O)c2ccc(OC)o2)C1 (stereo unspecified),-2.9,?,-1.4,80.0*,88.1*,0.2
O=C(/C=C/c1ccccc1Cl)c1ccc(O)cc1,110.3*,5.7,30.4*,?,3.6,-6.6
CCN(CC)C(=O)N1c2ccccc2Sc2ccccc21,-50.9,-3.3,-8.3,-5.1,nt,-11.3
O=C(CNC(=O)c1cccs1)OCC(=O)c1ccc(Cl)cc1,-5.0,-1.2,-0.4,4.2,9.1,7.4
S=C(NCCc1ccc(Cl)cc1)NC1CCCCC1,nt,14.9,-4.1,62.6*,88.9*,-2.5
C[C@H]1CN([C@@H](C)CO)C(=O)c2cc(NC(=O)Cc3cn(C)c4ccccc34)ccc2O[C@@H]1CN(C)Cc1ccc(C(=O)O)cc1,nt,nt,nt,-0.8,nt,nt
Cc1nc(NC(=O)C2CC2)sc1C(=O)Nc1ccccc1Cl,7.0,0.6,0.6,53.1*,nt,15.1
CCCn1nc2cc(C(=O)NCCc3ccc(C)cc3)ccc2c1OCC,nt,-1.5,2.9,-2.3,-10.1,-4.6
CCOc1ccc(N=CC2=C(O)CC(C)(C)CC2=O)cc1,24.5,-2.4,0.2,47.6*,29.1,16.6
O=C(O)c1ccc(CSc2nnc(-c3ccccc3)n2-c2ccccc2)cc1,-1.9,34.9*,0.6,nt,-3.7,-6.3
COc1ccc(NC(=O)CN(C)C(=O)c2ccc3c(c2)S(=O)(=O)N=C2CCCCCN23)cc1,-6.1,0.7,3.9,-3.4,6.3,11.2
O=C(c1cc2ccccc2[nH]1)N1O[C@@H]2C=C[C@H]1C2,-8.9,?,2.2,41.8*,0.5,-1.2
CSc1nnc(NC(=O)c2ccc3c(c2)OCO3)s1,-5.6,11.2,-20.4,-74.1,-38.3,-0.1
CCOC(=O)c1cnc2cc(-c3ccc(Cl)cc3)nn2c1N,-11.5,21.0,0.9,67.5*,149.3*,4.1
COC(=O)c1sccc1NC(=O)Nc1cccc(C(C)=O)c1,-4.7,-1.4,1.4,1.4,1.2,-6.6
C=CCC[C@@H](Cc1ccc(F)cc1)C(=O)OC[C@@H](NC(=O)[C@@H](CC=C)CC(=O)N[C@H](CO)Cc1ccccc1)C(C)(C)C,-7.9,-4.7,3.2,5.2,3.1,-3.8
CN1C(=O)c2cc(NC(=O)c3ccc(C(F)(F)F)cc3)ccc2OC[C@H]2O[C@H](CC(=O)NC3Cc4ccccc4C3)CC[C@H]21,nt,nt,nt,6.9,nt,nt
Cc1cc(C)c(C#N)c(SCC(=O)Nc2cc(C)on2)n1,nt,1.9,-2.9,82.1*,?,-2.2
C[C@]12CC[C@H]3C(=CCc4cc(O)ccc43)[C@@H]1CCC2=O,-3.1,0.2,-2.6,30.9*!,36.6,0.4
SMILES,PfHsp90 set2,Wnt bcat act,Glyco luc inh,esBAF inh,MITF act,Vif inh
CCCCCCOc1ccc(/C(N)=N/O)cc1,-18.6,nt,1.4,74.5*,42.3,14.5
C[N+]1(CC2COC3(CCCCC3)O2)CCCCC1 (stereo unspecified),-12.2,0.0,0.2,nt,2.7,7.7
COc1ccc(OC)c(NC(=O)COC(=O)c2n[nH]c3ccccc23)c1,21.6,-3.6,3.8,4.7,-18.2,-9.4
COc1cc2cc(C#N)c(SCC(=O)N3CCOCC3)nc2cc1OC,-2.9,18.3,0.3,10.6,nt,0.4
Cc1ccc(NC(=O)C(SCC(=O)O)c2ccccc2)cc1C (stereo unspecified),-23.9,10.7,1.8,nt,-3.8,16.7
Cc1ccccc1-c1nnc(SCc2ccccc2)o1,nt,nt,-0.5,63.1*,nt,-15.0
CC(=O)Nc1sc(N/N=C\c2ccccc2F)nc1-c1cccs1,11.9,1.8,-12.2,nt,-12.1,4.0
COc1ccccc1OCc1ccc(C(=O)Nc2ccccc2)cc1,19.4,28.6,-1.9,78.6*,69.9,-11.3
Nc1ccc(CSc2ccc(Cl)cc2)c(Cl)c1,19.0,56.7*,-5.4,102.8*,134.7*,1.4
Cc1cc(C[n+]2cc(Br)ccc2N)c2ncccc2c1,16.0,40.6*,3.9,nt,0.8,-3.8
O=c1[nH]nc(-c2ccc(NCCCO)c([N+](=O)[O-])c2)c2ccccc12,2.2,-1.0,-6.8,-8.1,0.6,-0.7
O=C(Nc1ccncc1)Nc1cccc(Cl)c1Cl,-2.2,5.1,2.6,10.4,-16.0,-8.4
O=C(Nc1cccc(Cl)c1)c1cc(-c2ccco2)on1,-22.1,27.5,1.3,0.9,-7.0,10.3
Cc1ccc(N2CCN(C(=S)c3ccc(N(C)C)cc3)CC2)cc1,-3.9,8.8,-3.1,30.3,13.7,66.0*
CCn1c(CC(=O)Nc2ccc(C)c(Cl)c2)nnc1SCC(=O)Nc1nc(C)cs1,nt,nt,-0.7,7.2,8.1,-7.0
Cc1cc(NC(=O)CSc2nnc(C)c(=O)[nH]2)no1,8.5,-2.0,1.1,-0.9,-5.0,68.9*
CC(=O)N1c2ccc(S(=O)(=O)NCCc3ccc(S(N)(=O)=O)cc3)cc2CC1C (stereo unspecified),1.6,-0.7,2.2,-2.1,2.1,0.1
Cn1cnc2nc(Cl)nc(Cl)c21,-14.1,-10.5,7.3,10.6,-15.6,-4.6
O=C1CC(N2CCOCC2)C(=O)N1CCN1C(=O)CC(N2CCOCC2)C1=O (stereo unspecified),22.4,-2.2,0.8,-3.8,-3.6,nt
C=C1CC(COc2cc(=O)oc3ccccc23)(c2ccccc2)OC1=O (stereo unspecified),5.1,-11.3,-19.0,nt,-94.0,56.2*
COc1cccc(OC)c1C(=O)Nc1cccc(-c2ccc3nncn3n2)c1,0.4,7.5,2.7,0.4,14.8,5.0
C[C@@]12C(=O)Nc3ccc(F)cc3C(=O)N1[C@H]1c3ccccc3OC[C@@H]1[C@@H]2c1ccccc1,+,nt,11.4,-4.0,-21.3,0.3
COCCNC(=O)c1ccc(S(=O)(=O)N2CCCc3ccccc32)cc1,7.2,2.5,0.9,-5.7,0.9,-1.4
c1ccc2ncccc2c1,7.3,nt,4.3,6.2,7.2,-6.3
O=C(c1ccccc1)c1cnc(Nc2ccccc2Cl)s1,nt,nt,-13.4,55.4*,97.7*,4.9
CC(=O)Nc1ccc2nc(NC(=O)c3ccco3)sc2c1,17.5,15.9,-7.7,9.8,19.5,0.4
C=C(C(=O)c1ccccc1)C(C)C(=C)C(=O)c1ccccc1,-19.5,-13.4,-11.5,nt,-94.1,66.8*
O=C(Nc1ccccc1N1CCOCC1)c1ccc([N+](=O)[O-])s1,103.4*,3.9,-2.9,7.7,-81.1,15.6
